1 sequence from publication PMC7862700, “An all-to-all approach to the identification of sequence-specific readers for epigenetic DNA modifications on cytosine” can be followed below.

What all share (experiment): DAPPL (digital affinity profiling via proximity ligation, sequencing); 10 mM Tris-HCl pH 7.5, 50 mM NaCl, 1 mM DTT, 4% glycerol, room temperature, 30 min; GST-TFs on glutathione beads, 16-mer random dsDNA library, 0.1% formaldehyde crosslink after washing; high values mean tight binding
One assay concerns the target T1, FEV (Homo sapiens, UniProt Q99581 1-238).
T1 sequence: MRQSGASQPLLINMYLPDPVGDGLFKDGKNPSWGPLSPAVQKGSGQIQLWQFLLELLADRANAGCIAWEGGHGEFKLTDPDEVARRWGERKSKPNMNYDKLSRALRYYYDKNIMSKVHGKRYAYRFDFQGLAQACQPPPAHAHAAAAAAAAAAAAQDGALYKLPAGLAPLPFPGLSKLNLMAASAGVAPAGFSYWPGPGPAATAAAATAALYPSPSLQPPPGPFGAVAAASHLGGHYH
The conditions noted are these: protein: recombinant; tags: N-terminal GST; dsDNA, one strand shown. The essentials: (§1)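 Human transcription factors fused to GST were expressed in yeast, captured on glutathione beads, given DNA barcodes and pooled with a GST-only negative control. Pools were incubated with 200 nmole of a 16-mer random double-stranded DNA library in Tris/NaCl/DTT/glycerol buffer at room temperature for 30 min. They were then washed, crosslinked with 0.1% formaldehyde, proximity-ligated (BsaI/T4 ligase, 1 h, 37 °C), PCR-amplified and sequenced on an Illumina NextSeq500. Binding signal is each 6-mer's read frequency for a factor divided by its frequency for the GST control.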

For the next assay, the target named is ETV5 (Homo sapiens, UniProt P41161 1-510). To be noted: protein: recombinant; tags: N-terminal GST; dsDNA, one strand shown. The essentials: as §1
The target in a further assay is HSF1 (Homo sapiens, UniProt Q00613 1-529). The conditions noted are these: protein: recombinant; tags: N-terminal GST; chain copies: 3; dsDNA, one strand shown. The essentials:
as §1

In a further assay the target is T2, SPIC (Homo sapiens, UniProt Q8N5J4 1-248).
T2 sequence: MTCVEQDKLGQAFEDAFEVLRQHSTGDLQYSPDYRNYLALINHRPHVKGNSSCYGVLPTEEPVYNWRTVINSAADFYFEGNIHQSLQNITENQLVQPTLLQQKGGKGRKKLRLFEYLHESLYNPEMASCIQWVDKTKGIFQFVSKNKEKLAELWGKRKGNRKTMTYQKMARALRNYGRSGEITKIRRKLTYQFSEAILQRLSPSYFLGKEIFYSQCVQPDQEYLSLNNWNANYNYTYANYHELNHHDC
To be noted: protein: recombinant; tags: N-terminal GST; dsDNA, one strand shown. The essentials:
as §1

The target in a further assay is ELF4 (Homo sapiens, UniProt Q99607 1-663). The conditions noted are these: protein: recombinant; tags: N-terminal GST; dsDNA, one strand shown. The essentials: as §1
A further assay addresses T3, ELK4 (Homo sapiens, UniProt P28324-2 1-405).
T3 sequence: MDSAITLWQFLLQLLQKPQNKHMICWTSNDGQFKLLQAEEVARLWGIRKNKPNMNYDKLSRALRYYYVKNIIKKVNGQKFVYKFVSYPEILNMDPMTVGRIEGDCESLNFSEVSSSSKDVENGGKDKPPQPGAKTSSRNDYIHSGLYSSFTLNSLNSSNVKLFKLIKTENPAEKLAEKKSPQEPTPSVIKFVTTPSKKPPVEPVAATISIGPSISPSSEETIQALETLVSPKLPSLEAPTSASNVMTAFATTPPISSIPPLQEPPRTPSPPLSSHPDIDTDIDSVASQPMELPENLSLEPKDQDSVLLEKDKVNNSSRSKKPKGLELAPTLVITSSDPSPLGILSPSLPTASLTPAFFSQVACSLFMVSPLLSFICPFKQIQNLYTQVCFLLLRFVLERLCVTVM
The conditions noted are these: protein: recombinant; tags: N-terminal GST; dsDNA, one strand shown. The essentials:
as §1

The next assay concerns the target T4, ETV2 (Homo sapiens, UniProt O00321 1-342).
T4 sequence: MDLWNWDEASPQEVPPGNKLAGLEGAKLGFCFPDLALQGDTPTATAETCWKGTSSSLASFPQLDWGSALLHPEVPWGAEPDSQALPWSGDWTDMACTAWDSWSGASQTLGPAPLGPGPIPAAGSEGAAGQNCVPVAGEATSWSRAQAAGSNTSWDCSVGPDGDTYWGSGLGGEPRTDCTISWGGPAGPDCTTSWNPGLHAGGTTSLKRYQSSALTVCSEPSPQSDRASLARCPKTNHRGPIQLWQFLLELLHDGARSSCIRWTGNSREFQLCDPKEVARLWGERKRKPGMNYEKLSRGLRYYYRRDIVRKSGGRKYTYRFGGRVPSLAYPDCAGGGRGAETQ
To be noted: protein: recombinant; tags: N-terminal GST; dsDNA, one strand shown. An outline of the steps: as §1

Another assay concerns the target T5, ELF3 (Homo sapiens, UniProt P78545 1-371).
T5 sequence: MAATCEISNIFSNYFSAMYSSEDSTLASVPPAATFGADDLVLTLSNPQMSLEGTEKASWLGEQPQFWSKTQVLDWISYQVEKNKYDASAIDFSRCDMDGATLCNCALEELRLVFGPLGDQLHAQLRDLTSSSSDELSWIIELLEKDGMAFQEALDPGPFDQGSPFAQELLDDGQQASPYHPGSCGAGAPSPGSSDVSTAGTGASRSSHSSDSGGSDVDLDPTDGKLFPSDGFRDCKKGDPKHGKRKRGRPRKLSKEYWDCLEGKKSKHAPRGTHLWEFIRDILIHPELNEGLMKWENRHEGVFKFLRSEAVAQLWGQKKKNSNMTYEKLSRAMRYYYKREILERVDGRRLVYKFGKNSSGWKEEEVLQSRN
The conditions noted are these: protein: recombinant; tags: N-terminal GST; dsDNA, one strand shown. An outline of the steps:
as §1

A further assay addresses CRX (Homo sapiens, UniProt O43186 1-299). The conditions noted are these: protein: recombinant; tags: N-terminal GST; dsDNA, one strand shown. The essentials: as §1
Another assay has as its target ETV1 (Homo sapiens, UniProt P50549 1-477). The conditions noted are these: protein: recombinant; tags: N-terminal GST; dsDNA, one strand shown. An outline of the steps:
as §1

For another assay, the target named is T6, ERF (Homo sapiens, UniProt P50548 1-548).
T6 sequence: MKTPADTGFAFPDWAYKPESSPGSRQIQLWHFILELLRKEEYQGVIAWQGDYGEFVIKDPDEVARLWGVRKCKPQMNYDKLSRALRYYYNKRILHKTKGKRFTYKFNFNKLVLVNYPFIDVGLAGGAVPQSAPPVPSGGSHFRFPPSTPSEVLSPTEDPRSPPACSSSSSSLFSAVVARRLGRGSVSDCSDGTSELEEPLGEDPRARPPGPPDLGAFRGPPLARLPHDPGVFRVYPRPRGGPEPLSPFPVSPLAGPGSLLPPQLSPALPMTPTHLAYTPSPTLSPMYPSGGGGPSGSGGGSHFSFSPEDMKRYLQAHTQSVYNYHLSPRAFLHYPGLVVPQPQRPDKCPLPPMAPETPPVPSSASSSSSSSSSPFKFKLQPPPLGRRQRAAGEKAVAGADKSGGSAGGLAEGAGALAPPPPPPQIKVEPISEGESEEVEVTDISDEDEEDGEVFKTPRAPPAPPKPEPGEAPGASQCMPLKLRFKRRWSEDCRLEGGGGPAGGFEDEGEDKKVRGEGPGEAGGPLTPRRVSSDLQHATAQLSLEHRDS
To be noted: protein: recombinant; tags: N-terminal GST; dsDNA, one strand shown. An outline of the steps: as §1

For another assay, the target named is T7, ETV3L (Homo sapiens, UniProt Q6ZN32 1-361).
T7 sequence: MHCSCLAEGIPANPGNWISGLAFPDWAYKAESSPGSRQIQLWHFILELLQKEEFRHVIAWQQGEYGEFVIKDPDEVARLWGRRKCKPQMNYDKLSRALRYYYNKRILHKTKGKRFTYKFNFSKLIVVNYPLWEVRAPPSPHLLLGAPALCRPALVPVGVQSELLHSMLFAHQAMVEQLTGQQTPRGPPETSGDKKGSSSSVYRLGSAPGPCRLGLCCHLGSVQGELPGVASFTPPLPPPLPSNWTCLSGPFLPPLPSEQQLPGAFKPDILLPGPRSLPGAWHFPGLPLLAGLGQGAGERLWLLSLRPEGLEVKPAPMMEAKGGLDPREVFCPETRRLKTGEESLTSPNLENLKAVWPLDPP
The conditions noted are these: protein: recombinant; tags: N-terminal GST; dsDNA, one strand shown. An outline of the steps:
as §1

The target of a further assay is T8, ETS2 (Homo sapiens, UniProt P15036 1-469).
T8 sequence: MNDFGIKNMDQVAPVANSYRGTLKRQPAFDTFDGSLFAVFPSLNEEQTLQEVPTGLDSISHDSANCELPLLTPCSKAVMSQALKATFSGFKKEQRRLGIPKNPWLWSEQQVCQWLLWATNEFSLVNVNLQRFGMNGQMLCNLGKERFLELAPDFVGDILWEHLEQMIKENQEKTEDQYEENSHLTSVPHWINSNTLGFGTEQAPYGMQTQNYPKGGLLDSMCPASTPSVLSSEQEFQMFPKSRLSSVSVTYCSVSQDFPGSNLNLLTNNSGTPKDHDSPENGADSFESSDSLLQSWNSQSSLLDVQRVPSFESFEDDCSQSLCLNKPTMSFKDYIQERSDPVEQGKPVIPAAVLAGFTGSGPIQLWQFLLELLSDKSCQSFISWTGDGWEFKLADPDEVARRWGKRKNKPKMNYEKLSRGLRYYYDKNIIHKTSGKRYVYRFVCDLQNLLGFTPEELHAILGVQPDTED
To be noted: protein: recombinant; tags: N-terminal GST; dsDNA, one strand shown. An outline of the steps:
as §1

Another assay concerns the target T9, SPDEF (Homo sapiens, UniProt O95238 1-335).
T9 sequence: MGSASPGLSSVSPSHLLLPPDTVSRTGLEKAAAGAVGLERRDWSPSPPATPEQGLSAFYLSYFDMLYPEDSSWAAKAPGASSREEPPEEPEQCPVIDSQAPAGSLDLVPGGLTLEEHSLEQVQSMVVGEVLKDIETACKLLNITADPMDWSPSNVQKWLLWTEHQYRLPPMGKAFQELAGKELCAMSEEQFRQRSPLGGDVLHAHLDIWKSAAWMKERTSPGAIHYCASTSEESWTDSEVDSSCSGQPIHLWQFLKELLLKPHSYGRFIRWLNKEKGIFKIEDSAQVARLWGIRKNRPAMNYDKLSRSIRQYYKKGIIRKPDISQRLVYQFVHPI
The conditions noted are these: protein: recombinant; tags: N-terminal GST; dsDNA, one strand shown. An outline of the steps: as §1

In a further assay the target is T10, ETV7 (Homo sapiens, UniProt Q9Y603 1-341).
T10 sequence: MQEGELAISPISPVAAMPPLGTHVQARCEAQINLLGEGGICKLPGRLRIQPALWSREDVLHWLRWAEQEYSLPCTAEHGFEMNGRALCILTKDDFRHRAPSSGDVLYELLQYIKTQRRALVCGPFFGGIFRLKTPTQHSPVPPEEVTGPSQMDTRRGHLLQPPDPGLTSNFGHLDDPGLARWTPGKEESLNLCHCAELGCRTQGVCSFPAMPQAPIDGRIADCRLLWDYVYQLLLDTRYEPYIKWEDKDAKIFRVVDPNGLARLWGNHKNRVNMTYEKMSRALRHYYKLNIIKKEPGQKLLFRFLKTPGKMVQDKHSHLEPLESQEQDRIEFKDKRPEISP
The conditions noted are these: protein: recombinant; tags: N-terminal GST; dsDNA, one strand shown. The essentials:
as §1

Another assay concerns the target T11, ELF5 (Homo sapiens, UniProt Q9UKW6-2 1-255).
T11 sequence: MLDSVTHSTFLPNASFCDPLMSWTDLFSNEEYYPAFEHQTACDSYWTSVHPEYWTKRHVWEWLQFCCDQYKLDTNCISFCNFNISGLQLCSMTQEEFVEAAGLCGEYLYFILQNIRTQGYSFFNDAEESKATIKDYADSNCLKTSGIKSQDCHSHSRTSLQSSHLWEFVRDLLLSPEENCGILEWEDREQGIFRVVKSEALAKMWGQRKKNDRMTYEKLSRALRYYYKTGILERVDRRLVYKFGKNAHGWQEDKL
To be noted: protein: recombinant; tags: N-terminal GST; dsDNA, one strand shown. The essentials: as §1

The next assay deals with T12, ETV3 (Homo sapiens, UniProt P41162-2 1-143).
T12 sequence: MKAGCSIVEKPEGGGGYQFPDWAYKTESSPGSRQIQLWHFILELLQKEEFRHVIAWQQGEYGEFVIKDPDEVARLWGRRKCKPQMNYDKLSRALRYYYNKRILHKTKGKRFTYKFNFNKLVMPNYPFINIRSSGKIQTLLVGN
To be noted: protein: recombinant; tags: N-terminal GST; dsDNA, one strand shown. An outline of the steps: as §1

In the next assay the target is ETV6 (Homo sapiens, UniProt P41212 1-452). To be noted: protein: recombinant; tags: N-terminal GST; dsDNA, one strand shown. The essentials:
as §1

Chain of ETV5 (P41161 whole entry): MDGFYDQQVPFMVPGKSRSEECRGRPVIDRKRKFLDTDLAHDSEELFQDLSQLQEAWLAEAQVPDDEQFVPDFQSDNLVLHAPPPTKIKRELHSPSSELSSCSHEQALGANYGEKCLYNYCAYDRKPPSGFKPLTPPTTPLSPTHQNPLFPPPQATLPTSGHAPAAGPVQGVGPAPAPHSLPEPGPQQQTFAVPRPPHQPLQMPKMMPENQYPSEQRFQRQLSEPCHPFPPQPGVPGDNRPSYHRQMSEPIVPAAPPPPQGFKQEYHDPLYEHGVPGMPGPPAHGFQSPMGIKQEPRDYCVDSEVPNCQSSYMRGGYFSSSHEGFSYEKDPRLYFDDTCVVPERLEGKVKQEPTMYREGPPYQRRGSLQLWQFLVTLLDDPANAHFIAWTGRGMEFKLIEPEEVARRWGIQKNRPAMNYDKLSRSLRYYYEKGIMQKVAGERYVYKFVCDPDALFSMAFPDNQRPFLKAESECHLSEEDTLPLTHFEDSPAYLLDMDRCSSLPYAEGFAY
Chain of HSF1 (Q00613 whole entry): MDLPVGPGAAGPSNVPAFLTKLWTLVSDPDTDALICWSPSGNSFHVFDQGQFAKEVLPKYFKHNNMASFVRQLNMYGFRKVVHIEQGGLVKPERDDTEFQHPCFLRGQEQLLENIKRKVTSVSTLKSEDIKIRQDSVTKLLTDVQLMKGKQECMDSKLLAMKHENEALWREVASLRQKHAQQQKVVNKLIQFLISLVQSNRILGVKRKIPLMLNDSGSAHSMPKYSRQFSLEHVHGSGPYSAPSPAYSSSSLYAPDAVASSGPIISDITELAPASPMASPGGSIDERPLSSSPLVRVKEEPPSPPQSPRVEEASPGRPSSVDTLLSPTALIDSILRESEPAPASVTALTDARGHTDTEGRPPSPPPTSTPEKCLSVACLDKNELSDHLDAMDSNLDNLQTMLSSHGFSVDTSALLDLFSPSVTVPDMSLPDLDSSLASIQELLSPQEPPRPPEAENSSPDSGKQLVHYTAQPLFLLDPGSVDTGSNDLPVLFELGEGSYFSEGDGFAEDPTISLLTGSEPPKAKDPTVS
Chain of ELF4 (Q99607 whole entry): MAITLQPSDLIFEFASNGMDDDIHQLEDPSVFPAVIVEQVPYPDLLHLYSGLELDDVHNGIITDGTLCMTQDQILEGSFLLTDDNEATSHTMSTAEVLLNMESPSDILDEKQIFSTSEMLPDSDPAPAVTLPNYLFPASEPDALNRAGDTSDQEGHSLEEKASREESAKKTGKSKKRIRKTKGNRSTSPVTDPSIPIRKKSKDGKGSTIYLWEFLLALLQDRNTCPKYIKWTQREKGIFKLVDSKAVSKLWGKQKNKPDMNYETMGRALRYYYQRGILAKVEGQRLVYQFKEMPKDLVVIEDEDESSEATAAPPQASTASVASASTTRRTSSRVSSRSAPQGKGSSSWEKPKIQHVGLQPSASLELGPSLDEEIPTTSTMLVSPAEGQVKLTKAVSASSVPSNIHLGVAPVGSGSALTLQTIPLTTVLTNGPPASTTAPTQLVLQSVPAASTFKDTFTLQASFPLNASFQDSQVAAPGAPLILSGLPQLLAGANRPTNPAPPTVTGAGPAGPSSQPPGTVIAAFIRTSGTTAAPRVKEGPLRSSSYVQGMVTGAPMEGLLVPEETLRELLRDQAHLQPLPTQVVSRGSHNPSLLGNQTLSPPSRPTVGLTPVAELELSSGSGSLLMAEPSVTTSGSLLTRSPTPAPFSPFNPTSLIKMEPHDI
Chain of ETV6 (P41212 whole entry): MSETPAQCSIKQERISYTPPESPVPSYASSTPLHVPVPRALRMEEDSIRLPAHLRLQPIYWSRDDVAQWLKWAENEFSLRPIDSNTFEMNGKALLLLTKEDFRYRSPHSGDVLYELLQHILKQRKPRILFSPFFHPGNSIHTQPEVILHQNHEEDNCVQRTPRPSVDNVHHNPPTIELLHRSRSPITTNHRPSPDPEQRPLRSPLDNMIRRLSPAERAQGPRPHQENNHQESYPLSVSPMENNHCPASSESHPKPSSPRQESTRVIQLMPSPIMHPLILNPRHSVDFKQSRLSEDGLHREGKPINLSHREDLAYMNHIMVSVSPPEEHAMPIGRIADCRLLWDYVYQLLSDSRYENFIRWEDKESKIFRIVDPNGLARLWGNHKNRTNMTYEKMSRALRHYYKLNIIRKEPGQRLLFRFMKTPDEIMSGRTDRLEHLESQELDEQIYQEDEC
Chain of CRX (O43186 whole entry): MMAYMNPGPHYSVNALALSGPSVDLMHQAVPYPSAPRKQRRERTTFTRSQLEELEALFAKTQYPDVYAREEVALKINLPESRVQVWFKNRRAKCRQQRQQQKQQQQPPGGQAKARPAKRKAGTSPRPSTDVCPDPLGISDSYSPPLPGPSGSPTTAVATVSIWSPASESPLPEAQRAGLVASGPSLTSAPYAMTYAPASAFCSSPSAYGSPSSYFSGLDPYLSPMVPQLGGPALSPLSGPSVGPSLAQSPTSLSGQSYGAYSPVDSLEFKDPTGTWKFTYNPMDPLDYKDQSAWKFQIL
Chain of ETV1 (P50549 whole entry): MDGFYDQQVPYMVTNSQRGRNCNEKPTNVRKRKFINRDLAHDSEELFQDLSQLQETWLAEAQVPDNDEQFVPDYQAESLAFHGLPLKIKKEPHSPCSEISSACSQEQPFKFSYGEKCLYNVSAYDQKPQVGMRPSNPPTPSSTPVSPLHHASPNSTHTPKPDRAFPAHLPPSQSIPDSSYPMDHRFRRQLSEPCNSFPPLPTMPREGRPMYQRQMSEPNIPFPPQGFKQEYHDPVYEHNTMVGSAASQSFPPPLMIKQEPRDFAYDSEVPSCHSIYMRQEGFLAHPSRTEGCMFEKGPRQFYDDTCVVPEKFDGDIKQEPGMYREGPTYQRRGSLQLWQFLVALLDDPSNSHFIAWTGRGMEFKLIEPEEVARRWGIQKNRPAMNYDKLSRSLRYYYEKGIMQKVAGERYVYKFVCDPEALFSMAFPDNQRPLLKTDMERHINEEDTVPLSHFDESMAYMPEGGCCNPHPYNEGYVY

With TCAATA, the binding signal was 1.15 fold enrichment (6-mer frequency, TF over GST control) with FEV; 1.21 fold enrichment (6-mer frequency, TF over GST control) with ETV5; 1.18 fold enrichment (6-mer frequency, TF over GST control) with HSF1; 1.06 fold enrichment (6-mer frequency, TF over GST control) in the assay with SPIC; 1.17 fold enrichment (6-mer frequency, TF over GST control) with ELF4; 1.29 fold enrichment (6-mer frequency, TF over GST control) with ELK4. Besides, the binding signal was 1.26 fold enrichment (6-mer frequency, TF over GST control) in the assay with ETV2; 1.23 fold enrichment (6-mer frequency, TF over GST control) in the assay with ELF3; 1.34 fold enrichment (6-mer frequency, TF over GST control) with CRX; 1.24 fold enrichment (6-mer frequency, TF over GST control) in the assay with ETV1; 1.24 fold enrichment (6-mer frequency, TF over GST control) with ERF; 1.24 fold enrichment (6-mer frequency, TF over GST control) in the assay with ETV3L. Further, the binding signal was 1.15 fold enrichment (6-mer frequency, TF over GST control) with ETS2; 1.17 fold enrichment (6-mer frequency, TF over GST control) in the assay with SPDEF; 1.26 fold enrichment (6-mer frequency, TF over GST control) with ETV7; 1.08 fold enrichment (6-mer frequency, TF over GST control) in the assay with ELF5; 1.23 fold enrichment (6-mer frequency, TF over GST control) with ETV3; 1.14 fold enrichment (6-mer frequency, TF over GST control) with ETV6.
